Data on 27 molecules can be found in PMC12136788.

B1: chr1:213241217:213241334:+|CDS|ENSG00000136643|unk|FALSE|unique (ssRNA)
RNA: GGGAGUUCUACAGUCCGACGAUCAGUUCUCCAAGAACAUCAGAUUCCCUCAGUAGAUCAAAAAAUAGCCCCAUGGAAUUCUUUAGGAUAGACAGUAAGGAUAGCGCAAGUGAACUCCUGGGACUUGACUUUGGAGAAAAAUUGCAACAGAGGAUUGAGCAUCA
B2: chr9:122240152:122240253:-|3pUTR|ENSG00000119446|msi1|FALSE|unique (ssRNA)
RNA: GGGAGUUCUACAGUCCGACGAUCCUUCUUGGAGUAUAGAAUUCACCAUUUUAUCCGUAAGUCUUCAAAGGAUUAUGGUGGACUAGAACUUACAUAGUGCAAAAUAGUCUUCUAUUUUUAAUAGGAACUUAGAAAAAACUUAGACAACAGAGGAUUGAGCAUCA
B3: ENSG00000070961:be:win_4551|3pUTR|ENSG00000070961|bound_else_gene|NA|bound_elsewhere_windowed (ssRNA)
RNA: GGGAGUUCUACAGUCCGACGAUCAAUGAAAGAUGCUUGAAAUGCUUUUGUUAUUUCAGGCAAAUCAAAUUAAAUCAGACUAUCAAACUACAAGAGAACCUUAGUCUUUUUUGUUUUUGUCUAAACAUGUUAGUUUAGUGAUGUCAACAGAGGAUUGAGCAUCA
B4: chr1:213241217:213241334:+|CDS|ENSG00000136643|unk|total|mutant (ssRNA)
RNA: B1 RNA with U53C, A54C, U65C, A66C, U83C, A84C, U88C, A89C, U101C, A102C
B5: chr9:122240152:122240253:-|3pUTR|ENSG00000119446|msi1|total|mutant (ssRNA)
RNA: GGGAGUUCUACAGUCCGACGAUCCUUCUUGGAGUACCGAAUUCACCAUUUUAUCCGUAAGUCUUCAAAGGAUUAUGGUGGACCCGAACUUACACCGUGCAAAACCGUCUUCUAUUUUUAACCGGAACUCCGAAAAAACUCCGACAACAGAGGAUUGAGCAUCA
B6: chr3:121431430:121432303:-|three_prime_utr|ENSG00000051341|control|control|control (ssRNA)
RNA: GGGAGUUCUACAGUCCGACGAUCUGGAAAGAACAGAGAUUACCCUUUCACCUACCUCAGCAAAACAAACUUUCAAGUCUUGAUAGACUUAGCCUAGUAAUUUUAUAGUGAGAGUUUCAAACUAUAUAUCAGUGUCUAUAGCAUCAACAGAGGAUUGAGCAUCA
B7: ENSG00000120802:stop:overlap|stop_codon|ENSG00000120802|stop_codon|NA|stop_codon (ssRNA)
RNA: GGGAGUUCUACAGUCCGACGAUCGUGGAACAUUAUUUGGAGGAGAAGUAUGCAAAGUAAUUAAAAAGCGUGGAAAUAAACACUAGUAAAAUUAAGGACAAAAAGACAUCUAUCUUAUCUUUCAGGUACUUUAUGCCAACAUUUCAACAGAGGAUUGAGCAUCA
B8: ENSG00000177426:stop:overlap|stop_codon|ENSG00000177426|stop_codon|NA|stop_codon (ssRNA)
RNA: GGGAGUUCUACAGUCCGACGAUCCUCAAAGACAGAAGGAAUAUCUUUUUAUUGUAAACUUGAUAGUGUUAAAAGCUAAUAACUAGCUAUUUAGAGAACACAGAAACACUUGACAGUCAUCUAUCAGAUAGCAUUUCCUUUAAUCAACAGAGGAUUGAGCAUCA
B9: ENSG00000107863:be:win_1951|CDS|ENSG00000107863|bound_else_gene|NA|bound_elsewhere_windowed (ssRNA)
RNA: GGGAGUUCUACAGUCCGACGAUCCCAGUAAAUCACUUGCAUCAGAACAGUCUGUUGAAUCAGCAGACAUGGGUAAGGACUGACAGUGCCCCCGAUCAGCAAGUGGAGACUGGGAAAUCCCCCUCUUUAUCUGGAGCCUCUGCCCAACAGAGGAUUGAGCAUCA
B10: ENSG00000198589:be:win_3051|CDS|ENSG00000198589|bound_else_gene|NA|bound_elsewhere_windowed (ssRNA)
RNA: GGGAGUUCUACAGUCCGACGAUCAGAAAUGAAAGCUGAGCAAGAAAAUCAGGAGUUACCAGAUGAAGGCACUUUGGAAGAAACACUGACAAAUGAGACAAGGAAUGCAGAUGAUUUAGAAGUAUCUUCUGACAUAAUAGAAGCCAACAGAGGAUUGAGCAUCA
B11: chr8:58582127:58582250:+|3pUTR|ENSG00000137575|unk|total|mutant (ssRNA)
RNA: GGGAGUUCUACAGUCCGACGAUCUUCAUAUUACUUCCGUUCUACCGCAUACUUGCAUCUUUAACAUGCUAUCACCGUACAUUCCGAAUGAUUGCCUUUGAUUUUUUUUUUAAAUUCUGUGUGUGUGUGUGUAAAAUGCCAAUUCAACAGAGGAUUGAGCAUCA
B12: chr3:44491765:44499181:-|three_prime_utr|ENSG00000178917|control|control|control (ssRNA)
RNA: GGGAGUUCUACAGUCCGACGAUCACUAAUCACAGUGGAGACCAUACCUACUUGCUUUUCCUUGGGUCACUAAGGUGGGAGAGUAGGUGCAACUUAGUCUGAUCCUUACUUAGUAGGAAAUUGGGGAUUACAUCUGUCAUUAACCAACAGAGGAUUGAGCAUCA
B13: chr11:59152587:59152688:+|CDS|ENSG00000166801|msi1|FALSE|unique (ssRNA)
RNA: GGGAGUUCUACAGUCCGACGAUCAUUGAAAACUUCAAGAAAAAAAUGAAAGUAAAAAAUGGGGAAACAUUAUUUGAAUUGCAUAGAACAACGUUUGGGAAAGUAACAAAAAAUUCUUCUUCGAUUAAAGUAGUGAAACUUCUUCAACAGAGGAUUGAGCAUCA
B14: chr3:98797769:98798349:-|3pUTR|ENSG00000057019|msi1|total|mutant (ssRNA)
RNA: GGGAGUUCUACAGUCCGACGAUCUUGUUUUUGAUACCUCCUGGCAGCUUCCAUGUCACCACUUGUUCAUACCUGCCCAGAGCCCGUUUCCGACAUGGCAAAACCGAAAUCAUCUGUAAUUUAUCCGCUAACAAUGUAAAACCACAACAGAGGAUUGAGCAUCA
B15: chrX:71101288:71101389:+|CDS|ENSG00000184481|unk|FALSE|unique (ssRNA)
RNA: GGGAGUUCUACAGUCCGACGAUCGGAGGCCCUGCUCACCUCUGAUACGCCACCACCCCCUGCUGACGUCCUCAUGACCCAGGUAGAUCCCAUUCUGUCCCAGGCUCCGACUCUUCUGUUGCUGGGGGGGCUUCCUUCCUCCAGCAACAGAGGAUUGAGCAUCA
B16: chr16:57253408:57253449:+|3pUTR|ENSG00000102931|msi1_unk|total|mutant (ssRNA)
RNA: GGGAGUUCUACAGUCCGACGAUCUGUGUGGCCGAUUACUUAUCAGAAAACAUAUAUGUCAUCUCCCGAACGAAGAAAAAGCACCGCCGUUCAAUUCCCAGUGUGUCCCUUUGAUUUUUUUUUUUUAACCGUAAAAAUAAGAAUCAACAGAGGAUUGAGCAUCA
B17: chr16:57253408:57253449:+|3pUTR|ENSG00000102931|msi1_unk|FALSE|overlapping (ssRNA)
RNA: B16 RNA with C31U, C32A, C65U, C66A, C83U, C84A, C86U, C87A, C128U, C129A
B18: chr2:16549458:16552935:-|three_prime_utr|ENSG00000197872|control|control|control (ssRNA)
RNA: GGGAGUUCUACAGUCCGACGAUCUUGCUACUGGAGUCCUUUAACAACAUCUAUAACGAUAAAAAAUUCCUAAUUGUUUGUGGUAGUAUUUUAAUUCUAGAUGUGUUAUCUCUCUGGGAAGUAUAGUUUAUAGAAACACAAAAUCAACAGAGGAUUGAGCAUCA
B19: ENSG00000139428:stop:overlap|stop_codon|ENSG00000139428|stop_codon|NA|stop_codon (ssRNA)
RNA: GGGAGUUCUACAGUCCGACGAUCUAUUACUAUUCUUAACACUUACCUGUUCCUGGCUACCAUUUCUCCAUGGCGGGCCUGACUAGGUUUGCUCUGGAAUUAGUCACAGAAAAGGGCCAUACAUUUGCCGAAGAGCUUCAGAAACAACAGAGGAUUGAGCAUCA
B20: chr14:51255895:51255996:+|3pUTR|ENSG00000139921|msi1_unk|FALSE|overlapping (ssRNA)
RNA: GGGAGUUCUACAGUCCGACGAUCGUGAAUCCAUUAGAUUUACAGUAUCGUAAUAUACAAGUUUUCUUUAAAGCCCUCUCCUUUAGAAUUUAAAAUAUUGUACCAUUGAAGAGUUUGGAUGUGUAACUUGUGAUGCCUUAGAAACAACAGAGGAUUGAGCAUCA
B21: chr22:45843749:45843850:+|3pUTR|ENSG00000130638|msi1|FALSE|unique (ssRNA)
RNA: GGGAGUUCUACAGUCCGACGAUCAAAUUGCAAGUGUUUGAAGAUUUAUAAGUACAAAUUUGGGAACAUACAAAUCUUUUAGGUAGUAGAGUUUAACGUGUAUAAGCUAAAAGUGAAAGUAACUGAGUGUUCUCUUGUUUCUUUCAACAGAGGAUUGAGCAUCA
B22: ENSG00000198589:be:win_9451|3pUTR|ENSG00000198589|bound_else_gene|NA|bound_elsewhere_windowed (ssRNA)
RNA: GGGAGUUCUACAGUCCGACGAUCUUAAACUAUCAUCUCCACCUUCCUUUUGAUUAGCAAUUUGUACUAAGAAACGAAACAAUGUUAUUUGGUGGUGUAUAAUUCUACUUUUCUAGUAGAUUACUGUGUGGAAUUCUGUGAAAACAACAGAGGAUUGAGCAUCA
B23: chrX:71300841:71300885:+|3pUTR|ENSG00000147140|msi1_unk|FALSE|overlapping (ssRNA)
RNA: GGGAGUUCUACAGUCCGACGAUCCCCCAUAUAUUACCCCUUCAUGUCCUAAAGAAGACAUUUUCUCUUAGAGAUUUUCAUUUUAGUGUAUCUUUAAAAAAAAAUCUUGUGUUAACUUGCCUCCAUCUUUUUCUUGGGUGAGGACAACAGAGGAUUGAGCAUCA
B24: ENSG00000070961:be:win_3151|CDS|ENSG00000070961|bound_else_gene|NA|bound_elsewhere_windowed (ssRNA)
RNA: GGGAGUUCUACAGUCCGACGAUCACAUUACUCUGGGGCCAGCUUAUUUCAACAAUUCCAACUAGCCGUUUAAAAUUCCUCAAAGAAGCUGGUCAUGGAACACAAAAGGAAGAAAUACCUGAGGAGGAAUUAGCAGAGGAUGUUCAACAGAGGAUUGAGCAUCA
B25: chr5:111496093:111496242:-|3pUTR|ENSG00000164211|unk|FALSE|unique (ssRNA)
RNA: GGGAGUUCUACAGUCCGACGAUCUUUACAUGUAUAGUUAAAUAUUAAAAUUCAUCUCUUGCAGUUCAAUAAAAGCUAUAGUAUAGAUUUUAUUUUUAAGAAGUUUAUAUAAUUCUUUUGUGAACCAAUAUGUAAAACUAGAAUCAACAGAGGAUUGAGCAUCA
B26: chr6:73594753:73594854:-|3pUTR|ENSG00000119899|unk|FALSE|unique (ssRNA)
RNA: GGGAGUUCUACAGUCCGACGAUCGGUUCACAUACCUGCCUGCUAGUCGGGCAACAUGAAGUAGGACAGUUCUGUUGAUUUUUUAGGGCCAUACUAAAGGGAAUGAGCUGAAACAGACCUCCUGAUACCUUUGCUUAAUUAAACCAACAGAGGAUUGAGCAUCA
B27: chrX:71300841:71300885:+|3pUTR|ENSG00000147140|msi1_unk|total|mutant (ssRNA)
RNA: B23 RNA with U68C, A69C, U83C, A84C

Positions count from the first letter of the chain named. Over roughly 5,800 sequences, “enrichment r” has its median near 0.54; the highest 2% begin near 16. The entries come from a sample that favours the highest values as a whole.

For the experiment, the target named is MSI1 full-length (mouse, UniProt Q61474 1-362). In words: nsRBNS (natural sequence RNA bind-n-seq); RBNS binding buffer (assumed for nsRBNS): 25 mM Tris pH 7.5, 150 mM KCl, 3 mM MgCl2, 0.01% Triton X-100, 500 ug/ml BSA, 20 U/ml SUPERase-In, 4 C; UNK is unkempt and MSI1 is Musashi-1; names of the RNAs are library labels; protein concentration not given here; high values mean tight binding.
Chain of MSI1 full-length (Q61474 whole entry): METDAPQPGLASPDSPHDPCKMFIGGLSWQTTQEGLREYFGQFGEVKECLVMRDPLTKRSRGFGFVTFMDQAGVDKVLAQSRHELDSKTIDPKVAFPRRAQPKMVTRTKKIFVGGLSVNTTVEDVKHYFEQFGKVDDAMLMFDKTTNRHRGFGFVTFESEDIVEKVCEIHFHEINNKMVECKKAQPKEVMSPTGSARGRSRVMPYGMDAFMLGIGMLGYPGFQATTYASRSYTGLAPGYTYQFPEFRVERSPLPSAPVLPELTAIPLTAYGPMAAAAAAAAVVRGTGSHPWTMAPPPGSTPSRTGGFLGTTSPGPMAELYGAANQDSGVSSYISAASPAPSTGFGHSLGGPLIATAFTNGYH
The molecule B1 registered a binding signal of 24.6 enrichment R. Take B2: the binding signal is 20.5 enrichment R. For the molecule B3, the binding signal is 1.39 enrichment R. In the case of B4 it was 0.533 enrichment R; in that of B5, 0.272 enrichment R; in that of B6, 17.4 enrichment R.

B7 returned a binding signal of 1.57 enrichment R. Take B8: the binding signal turned out to be 0.812 enrichment R.

B9 gave a binding signal of 0.425 enrichment R.

In the case of B10, the binding signal was found to be 0.825 enrichment R. B11: the binding signal came to 0.478 enrichment R. The molecule B12 came in with a binding signal of 0.646 enrichment R. B13 displayed a binding signal of 0.574 enrichment R. B14 showed a binding signal of 0.808 enrichment R. Take B15: the binding signal amounted to 0.429 enrichment R. As for B16, the figure is 0.465 enrichment R. In the case of B17, the binding signal amounted to 21 enrichment R. Take B18: the binding signal is 25 enrichment R. B19 showed a binding signal of 18.8 enrichment R.

In turn, B20 gave a binding signal of 5.27 enrichment R. As for B21, the figure is 7.75 enrichment R; as for B22, 1.55 enrichment R; as for B23, 16.5 enrichment R. As for B24, the figure is 0.641 enrichment R. In the case of B25 it was 2.64 enrichment R; in that of B26, 0.746 enrichment R. B27 yielded a binding signal of 0.906 enrichment R.
